Structures can show the parent of a compound that is named as a salt.

This experiment deals with S. cerevisiae BY4741 (wild-type), vegetative growth in YPD. In words: growth sensitivity score (doubling time z-score vs DMSO controls); higher = slower growth, strongly negative scores also mark growth inhibition (complete suppression), active = hit call of the paper. The procedure, abridged: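 Saccharomyces cerevisiae strains BY4741 and AD1-9 were seeded in rich medium in microtiter plates at an OD600 of 0.065. Compounds were added at a 1:100 dilution of DMSO stock. Optical density was read every 15 min for 24 hours on a Tecan GENios reader. Average doubling time was the time taken to reach a set generation point divided by generation number, and the growth sensitivity score was (compound mean − DMSO-control mean)/DMSO-control SD, using eight DMSO controls per experiment.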
For `CN1[C@@H]2CC[C@H]1C[C@@H](OC(=O)c1c[nH]c3ccccc13)C2` [Tropisetron hydrochloride] (stock concentration (mM, diluted 1:100): 7.7), the growth sensitivity score is -0.89 (inactive).

Consider `O=C1c2cccc3c2[C@H](CCC3)CN1[C@@H]1CN2CCC1CC2` [Palonosetron hydrochloride] (stock concentration (mM, diluted 1:100): 10), for which the growth sensitivity score was -1.82 (inactive).

`CCN1CCC[C@H]1CNC(=O)c1c(O)c(Cl)cc(Cl)c1OC` [Raclopride] (stock concentration (mM, diluted 1:100): 10): the growth sensitivity score is 0.66 (inactive).

On to `COc1ccc(CCN(C)CCCC(C#N)(c2ccc(OC)c(OC)c2)C(C)C)cc1OC` (configuration not stated) (stock concentration (mM, diluted 1:100): 10), for which the growth sensitivity score is 0.01 (inactive).

As for `Clc1ccccc1CN1CCc2sccc2C1` [Ticlopidine hydrochloride] (stock concentration (mM, diluted 1:100): 8.7), the growth sensitivity score was 0.36 (inactive).

For `CCN1CCC[C@H]1CNC(=O)c1cc(S(N)(=O)=O)ccc1OC` [Levosulpiride] (stock concentration (mM, diluted 1:100): 10), the growth sensitivity score was 0.25 (inactive).

With `CCc1c2c(nc3ccc(OC(=O)N4CCC(N5CCCCC5)CC4)cc13)-c1cc3c(c(=O)n1C2)COC(=O)[C@]3(O)CC` [Irinotecan hydrochloride] (stock concentration (mM, diluted 1:100): 8.7), the growth sensitivity score is -1.27 (inactive).

For `COc1cc(C[C@@H](CO)[C@H](CO)Cc2ccc(O)c(OC)c2)ccc1O` [Secoisolariciresinol] (stock concentration (mM, diluted 1:100): 10), the growth sensitivity score was -0.92 (inactive).

For the compound `O=c1c(O[C@@H]2O[C@H](CO)[C@@H](O)[C@H](O)[C@H]2O)c(-c2ccc(O)c(O)c2)oc2cc(O)cc(O)c12` [Isoquercetrin] (stock concentration (mM, diluted 1:100): 10), the growth sensitivity score is 0.03 (inactive).

Turning to `c1cnc(N2CCN(Cc3ccc4c(c3)OCO4)CC2)nc1` [Piribedil] (stock concentration (mM, diluted 1:100): 9.7), the growth sensitivity score was 1.65 (inactive).

For `O=C(O)Cc1ccccc1Nc1c(Cl)cccc1Cl` [Diclofenac] (stock concentration (mM, diluted 1:100): 10), the growth sensitivity score was 1.48 (inactive).

As to `COc1cc(C(=O)NC2CCCNC2)cc(OC)c1OC` (configuration not stated) [Troxipide] (stock concentration (mM, diluted 1:100): 10.1), the growth sensitivity score is 0.38 (inactive).

With `C[C@H]1COc2c(C3(N)CC3)c(F)cc3c(=O)c(C(=O)O)cn1c23` [Pazufloxacin] (stock concentration (mM, diluted 1:100): 10), the growth sensitivity score was -1.05 (inactive).

In the case of `CN(C)CC/C=C1/c2ccccc2COc2ccc(CC(=O)O)cc21` [Olopatadine hydrochloride] (stock concentration (mM, diluted 1:100): 12.7), the growth sensitivity score is -0.74 (inactive).

As to `CN1CCC(=C2c3ccccc3CCc3sccc32)CC1` [Pizotyline] (stock concentration (mM, diluted 1:100): 10), the growth sensitivity score was 5.7 (active).

Consider `CC[C@@]1(O)C(=O)OCc2c1cc1n(c2=O)Cc2cc3c(CN(C)C)c(O)ccc3nc2-1` [Topotecan hydrochloride] (stock concentration (mM, diluted 1:100): 9.2), for which the growth sensitivity score was -1.34 (inactive).

Consider `O=C1[C@H](CC[C@H](O)c2ccc(F)cc2)[C@@H](c2ccc(O)cc2)N1c1ccc(F)cc1` [Ezetimibe] (stock concentration (mM, diluted 1:100): 10), for which the growth sensitivity score was -0.7 (inactive).

As to `Nc1c2c(nc3ccccc13)CCCC2` [Tacrine hydrochloride] (stock concentration (mM, diluted 1:100): 9), the growth sensitivity score was 2.93 (active).

As for `O=C(CCCN1CC=C(n2c(=O)[nH]c3ccccc32)CC1)c1ccc(F)cc1` [Droperidol] (stock concentration (mM, diluted 1:100): 10), the growth sensitivity score is -0.99 (inactive).

Take `CC(=O)CCCCn1cnc2c1c(=O)n(C)c(=O)n2C` [Lomifylline] (stock concentration (mM, diluted 1:100): 10): the growth sensitivity score is 0.79 (inactive).

Take `O=C1c2c(O)cc(O)cc2OC(c2ccc(O)c(O)c2)C1O` (configuration not stated) [Taxifolin] (stock concentration (mM, diluted 1:100): 10): the growth sensitivity score was -0.85 (inactive).

`CO[C@H]1/C=C/O[C@@]2(C)Oc3c(C)c(O)c4c(c3C2=O)C2=NC3(CCN(CC(C)C)CC3)NC2=C(NC(=O)/C(C)=C\C=C\[C@H](C)[C@H](O)[C@@H](C)[C@@H](O)[C@@H](C)[C@H](OC(C)=O)[C@@H]1C)C4=O` [Rifabutin] (stock concentration (mM, diluted 1:100): 10): the growth sensitivity score was 0.72 (inactive).

In the case of `COc1cc(CNC(=O)CCCC/C=C/C(C)C)ccc1O` [Capsaicin] (stock concentration (mM, diluted 1:100): 10), the growth sensitivity score was 3.2 (active).

On to `N[C@@H](C(=O)N[C@@H]1C(=O)N2C(C(=O)O)=C(Cl)CS[C@H]12)c1ccccc1` [Cefaclor] (stock concentration (mM, diluted 1:100): 10), for which the growth sensitivity score was 0.84 (inactive).

For the compound `C/C=C1\[C@H]2C=C(C)C[C@]1(N)c1ccc(=O)[nH]c1C2` [Huperzine a] (stock concentration (mM, diluted 1:100): 10), the growth sensitivity score is -1.79 (inactive).

For `CC(=O)N1CCN(c2ccc(OCC3COC(Cn4ccnc4)(c4ccc(Cl)cc4Cl)O3)cc2)CC1` (configuration not stated) [Ketoconazole] (stock concentration (mM, diluted 1:100): 10), the growth sensitivity score is 35.3 (active).

Regarding `Nc1nnc(-c2cccc(Cl)c2Cl)c(N)n1` [Lamotrigine] (stock concentration (mM, diluted 1:100): 10.3), the growth sensitivity score is -1.57 (inactive).

As to `Oc1ccc(C2CNCCc3c2cc(O)c(O)c3Cl)cc1` (configuration not stated) [Fenoldopam mesylate] (stock concentration (mM, diluted 1:100): 7.7), the growth sensitivity score was -0.74 (inactive).

For `CN(C)CC[C@@H](c1ccc(Cl)cc1)c1ccccn1` [Dexchlorpheniramine maleate] (stock concentration (mM, diluted 1:100): 7), the growth sensitivity score is 0.54 (inactive).

On to `CCOC(=O)C1=C(COCCN)NC(C)=C(C(=O)OC)C1c1ccccc1Cl` (configuration not stated) [Amlodipine base] (stock concentration (mM, diluted 1:100): 13.9), for which the growth sensitivity score is 14.2 (active).

As to `NC(=O)OCC(COC(N)=O)c1ccccc1` [Felbamate] (stock concentration (mM, diluted 1:100): 14), the growth sensitivity score is -0.94 (inactive).

Consider `CN1CCN(C2=Nc3cc(F)ccc3Cc3ccccc32)CC1` [Fluperlapine] (stock concentration (mM, diluted 1:100): 10), for which the growth sensitivity score was 0.57 (inactive).

With `CCn1cc(C(=O)O)c(=O)c2cc(F)c(N3CCN(C)CC3)cc21` [Pefloxacin mesylate] (stock concentration (mM, diluted 1:100): 7.9), the growth sensitivity score was -1.1 (inactive).

Consider `COc1ccc(-c2oc3c(CC=C(C)C)c(O[C@@H]4O[C@H](CO)[C@@H](O)[C@H](O)[C@H]4O)cc(O)c3c(=O)c2O[C@@H]2O[C@@H](C)[C@H](O)[C@@H](O)[C@H]2O)cc1` [Icariin] (stock concentration (mM, diluted 1:100): 10), for which the growth sensitivity score was -1.71 (inactive).

With `CN1C(C(=O)Nc2ccccn2)=C(O)c2ccccc2S1(=O)=O` [Piroxicam] (stock concentration (mM, diluted 1:100): 10), the growth sensitivity score is 0.09 (inactive).

Turning to `CNCC[C@H](Oc1cccc2ccccc12)c1cccs1` [Duloxetine hydrochloride] (stock concentration (mM, diluted 1:100): 8.9), the growth sensitivity score was 21.8 (active).

Turning to `O=C1CCc2ccc(OCCCCN3CCN(c4cccc(Cl)c4Cl)CC3)cc2N1` [Aripiprazole] (stock concentration (mM, diluted 1:100): 10), the growth sensitivity score was 117 (active).

For the origin of these results see the supplement of paper PMC3414501.
